Assay outcomes deposited in PubChem BioAssay by National Center for Advancing Translational Sciences (NCATS).
ELG1 DNA repair = ELG1-dependent DNA repair inhibition | HEK293T ELG1-luciferase reporter, luminescence, 16 h; DNA damage induced by 5-fluorouridine | AID 504467 | 2.3% of 330,000 active | Potency, µM (top dose mostly 46.1 µM), usual class: inhibitors; note: nearly all actives have a fitted effect of over 55% in size
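DMSO vehicle served as the neutral condition. Each well held 2,000 cells given 5-fluorouridine plus compound; after 16 hr at 37 °C/5% CO2, ONE-Glo was added and luciferase measured 30 min later.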
HT1080 IDH1KD tx = kills HT-1080 cells with IDH1 knockdown | HT-1080 IDH1 knockdown viability, ATP luminescence, 48 h | Potency, µM (top dose mostly 46.1 µM), usual class: cytotoxic | 2% of 360,000 active
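Luminescent ATP read-out (CellTiter-Glo, 10 min at room temperature) after 48 h compound exposure at 37 °C gave viability of IDH1-knockdown HT-1080 cells. Activity was normalised to DMSO and cell-free wells, then fitted as concentration-response curves.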
IL1B secr inh = inflammasome signaling inhibition, IL-1 beta readout; THP-1 LPS/ATP IL-1B secretion, AlphaLISA, 16 h; active compounds read low; activity change, % at 57.5 µM; 4.7% of 360,000 active; in the data active = activity change below about -50%; inconclusive = mostly about -30% to -49%
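Secreted IL-1B measured by AlphaLISA bead assay after 16 h compound exposure of THP-1 cells; compounds (final up to 57.5 uM) added 1 h before LPS (250 ng/mL) and ATP (1.25 mM) stimulation; lower signal means less secretion.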
TDP1 cell CPT = growth inhibition of DT40 Tdp1-/-;hTDP1 cells with camptothecin (screen for TDP1 inhibitors); chicken DT40 Tdp1-/-;hTDP1 cells + 20 nM CPT, ATP luminescence, 48 h; Potency, µM (titrated, usually from 46.2 µM), usual class: inhibitors; 12% of 420,000 active; note: nearly all actives have a fitted effect of over 55% in size
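Cell growth measured by CellTiter-Glo luminescence after a minimum 48 h, 37 C compound exposure with 20 nM CPT in Tdp1-knockout DT40 cells stably expressing hTDP1, seeded 400/well; qHTS titration format.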
HT1080-NT tox = kills 2HG-producing HT-1080-NT fibrosarcoma cells. HT-1080-NT fibrosarcoma viability, CellTiter-Glo ATP luminescence, 48 h. Potency, µM (highest dose often 46.1 µM), usual class: cytotoxic. 1.6% of 360,000 active. AID 686970;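 note: NT is the 2HG producing partner of a matched IDH1 knockdown line; nearly all actives have a fitted effect of over 55% in size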
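HT-1080-NT fibrosarcoma cells (2HG-overproducing), 750 cells/well in RPMI with 5% FBS, dosed after 2 h and incubated 48 h at 37C. CellTiter-Glo luminescence normalized to DMSO and no-cell wells; concentration-response curves fitted and classed.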
TDP1 cell noCPT = qHTS for Inhibitors of human tyrosyl-DNA phosphodiesterase 1 (TDP1): qHTS in cells in absence of CPT | Potency, µM (titrated, usually from 46.2 µM), usual class: inhibitors | DT40 Tdp1-/- hTDP1 cells, no CPT, ATP luminescence, 48 h | 15% of 420,000 active | AID 686978, 2013; note: nearly all actives have a fitted effect of over 55% in size
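Stably hTDP1-transfected Tdp1-null chicken DT40 cells were treated with library compounds minus camptothecin and grown for at least 48 hr at 37 °C, after which cellular ATP was quantified by luminescence.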
Hits are given with their value; - = inactive; ? = inconclusive; . = no result given; [ ] = another dose, or the depositor's remark. Most compounds without a hit are left out; they make up all but 19% or so of the library. Unless noted, calls come from the whole dose curve; as a rule, active = well fitted curve in the direction sought with a large enough effect; inconclusive = small, poorly fitted or top-dose-only effect, or another doubt; inactive = no such curve, though single readings can be large; an effect the other way counts as inactive or inconclusive.

SMILES	ELG1 DNA repair	HT1080 IDH1KD tx	IL1B secr inh	TDP1 cell CPT	HT1080-NT tox	TDP1 cell noCPT
Cc1ccc(C(=O)c2oc3ccccc3c2NC(=O)c2cc(-c3ccccc3O)n[nH]2)cc1	-	?	-	26µM	16µM	10µM
O=C(Cc1ccccc1)Nc1nnc2n1CCS2	.	.	.	-	.	-
O=C1COc2ccc(S(=O)(=O)N3CCN(c4ccccc4F)CC3)cc2N1	-	-	-	-	-	-
COc1ccccc1-c1ccc(SCc2ccccc2)nn1	?	-	-	?	-	20.6µM
O=C(Nc1ccc(F)c(Cl)c1)c1ccc2sc([C@@H]3O[C@H](CO)[C@H](O)[C@H](O)[C@H]3O)nc2c1	.	-	-	-	-	-
CCn1c(O)c(N=NC(=O)c2cccnc2)c2cc(Br)ccc21	-	-	-	?	-	23µM
COc1ccc(NC(=O)NNC(=O)c2ccc3ccccc3c2O)c(OC)c1	-	-	-	-	-	-
CCOc1ccccc1NC(=O)CSc1nc2ccccc2c2nc(CCn3cncc3C)nn12	.	.	.	?	.	23.1µM
CCOC(=O)C1=C(N)Oc2c(c(=O)[nH]c3ccccc23)C1c1ccccc1 (stereo not drawn)	?	-	-	23.1µM	?	13µM
COc1cc(OC)cc(C(=O)NC(=S)Nc2nc(-c3cc4ccccc4o3)cs2)c1	-	-	-	-	-	-
O=S(=O)(c1ccc(Cl)cc1)N1CCc2ccccc21	-	-	-	?	-	14.6µM
O=c1[nH][nH]c(C(F)(F)F)c1C=Nc1ccccc1	-	-	-	-	-	-
CC(=O)c1cccc(NC(=O)c2cccc3ccccc23)c1	-	-	-	-	-	-
COc1cc(/C=C2/SC(=S)N(CCC(=O)Nc3cccnc3)C2=O)cc(OC)c1OC	.	-	-	?	-	?
COc1cccc(/C=N/Nc2nc3ccccc3n3cnnc23)c1	?	-	-	-	-	?
CC(C)=C(NC(=O)c1ccccc1)C(=O)N1CCOCC1	-	-[9.24 µM]	-	-	-	-
Cc1ccccc1C1c2[nH]c3ccccc3c2CCN1CCCn1cccn1 (stereo not drawn)	-	-	-	?	-	13µM
COc1cc(Br)c(CNc2cc(C)ccc2C)cc1OC	-	-	-	?	-	16µM
CN1CCN(CCOc2ccc(Cl)c(Cl)c2)CC1	-	-	-	16µM	-	?
Cc1ccc(-c2ccc(=O)n(Cc3cccc(Br)c3)n2)cc1	-	-	-77.6	-	-	-
C/C(=N\Nc1ccccn1)c1ccc(C(C)C)cc1	?	-	-	?	-	?
COC(=O)[C@@H]1[C@H]2C[C@H]3c4[nH]c5ccccc5c4CCN3C[C@H]2CC[C@@H]1O	.	.	.	-	.	-
Cc1ccc2c(C)c(C(=O)Nc3cccnc3)oc2c1C	.	-	-	?	-	-
O=C(O)C#CC(=O)O	.	.	.	-	.	-
O=C(Nc1nccs1)C(Br)C(Br)c1ccccc1 (stereo not drawn)	?	?	-86.3	10.3µM	-	20.6µM
COc1ccccc1CNC(=O)[C@H](C)N1C(=O)N2CCc3c([nH]c4ccccc34)[C@@]2(C)C1=O	?	-	-	29µM	-	18µM
Cc1cccc(N2CCN(S(=O)(=O)c3ccc4c(c3)C(C)(C)C(=O)N4C)CC2)c1C	-	-	-	?	-	?
CCCCc1nc(NCCN2CCOCC2)c(C#N)c2c1COC(C)(C)C2	12µM	-	-	-	-	?
COc1ccc2[nH]c3c(c2c1)CCN1C(=O)N([C@@H](C)C(=O)NCc2ccc(C)cc2)C(=O)[C@]31C	-	-	-	-	-	?
